Compound activity as filed in PubChem BioAssay.
DT40 TDP1 no CPT – qHTS for Inhibitors of human tyrosyl-DNA phosphodiesterase 1 (TDP1): qHTS in cells in absence of CPT. DT40 Tdp1-/- hTDP1 cells, no CPT, ATP luminescence, 48 h. Potency, µM (highest dose often 46.2 µM), for inactives: at the top dose activity change, negative = growth inhibition, hits mostly inhibitors. 420,000 compounds, 15% hits. AID 686978, 2013; note: potency is the fitted concentration of half-maximal effect; nearly all actives have a fitted effect of over 55% in size
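Growth kinetics read by CellTiter-Glo luminescence after ≥48 hr at 37 °C. Cells: DT40 Tdp1-/- stably carrying human TDP1, 400 per well, compound exposure in the absence of CPT (DMSO vehicle).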
TDP1 cell CPT – qHTS for Inhibitors of human tyrosyl-DNA phosphodiesterase 1 (TDP1): qHTS in cells in presence of CPT; chicken DT40 Tdp1-/-;hTDP1 cells + 20 nM CPT, ATP luminescence, 48 h; Potency, µM (top dose mostly 46.2 µM), for the others: at the top dose activity change, negative = growth inhibition, actives largely listed as inhibitors; 420,000 compounds, 12% hits; note: potency is the fitted concentration of half-maximal effect; nearly all actives have a fitted effect of over 55% in size
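Cell growth measured by CellTiter-Glo luminescence after a minimum 48 h, 37 C compound exposure with 20 nM CPT in Tdp1-knockout DT40 cells stably expressing hTDP1, seeded 400/well; qHTS titration format.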
IL-1B inflam inh – qHTS for Inhibitors of Inflammasome Signaling: IL-1-beta AlphaLISA Primary Screen | THP-1 LPS/ATP IL-1B secretion, AlphaLISA, 16 h; hits give low values | activity change, % at 57.5 µM | 360,000 compounds, 4.7% hits | AID 743279, 2014; in the data active = activity change below about -50%; inconclusive = mostly about -30% to -49%
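Secreted IL-1B measured by AlphaLISA bead assay after 16 h compound exposure of THP-1 cells; compounds (final up to 57.5 uM) added 1 h before LPS (250 ng/mL) and ATP (1.25 mM) stimulation; lower signal means less secretion.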
TDP1 inh – qHTS Assay for Inhibitors of Tyrosyl-DNA Phosphodiesterase (TDP1). Tyrosyl-DNA phosphodiesterase 1 (Homo sapiens), Q9NUW8. recombinant TDP1, AlphaScreen DNA substrate cleavage. Potency, µM (series often up to 130 µM), without a hit: top-dose activity change, negative = inhibition, usual class: inhibitors. 350,000 compounds, 0.28% hits. AID 485290, 2010; note: potency is the fitted concentration of half-maximal effect; nearly all actives have a fitted effect of over 40% in size
Target sequence (Q9NUW8 whole entry, looked up): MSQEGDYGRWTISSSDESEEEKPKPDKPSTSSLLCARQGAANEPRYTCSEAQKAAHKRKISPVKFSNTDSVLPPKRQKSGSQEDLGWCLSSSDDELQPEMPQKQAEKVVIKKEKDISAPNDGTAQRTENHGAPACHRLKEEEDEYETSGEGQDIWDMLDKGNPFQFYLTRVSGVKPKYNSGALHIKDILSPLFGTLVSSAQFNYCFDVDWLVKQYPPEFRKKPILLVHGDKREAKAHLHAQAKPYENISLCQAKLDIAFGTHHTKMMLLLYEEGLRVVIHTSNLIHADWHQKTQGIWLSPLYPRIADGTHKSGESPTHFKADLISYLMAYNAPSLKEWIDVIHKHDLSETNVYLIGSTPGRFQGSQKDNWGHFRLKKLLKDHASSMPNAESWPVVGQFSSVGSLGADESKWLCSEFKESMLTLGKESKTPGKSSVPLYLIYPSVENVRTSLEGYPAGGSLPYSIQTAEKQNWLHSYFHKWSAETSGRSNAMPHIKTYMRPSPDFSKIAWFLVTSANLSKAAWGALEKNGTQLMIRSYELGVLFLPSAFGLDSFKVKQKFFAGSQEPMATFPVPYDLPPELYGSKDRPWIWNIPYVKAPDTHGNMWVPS
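Recombinant human Tdp1 (E. coli-expressed, 1 nM final) preincubated with compounds 15 min at room temperature, then 5'-biotin/3'-phosphotyrosine-FITC DNA substrate (15 nM final) added for 5 min. AlphaScreen beads (10 ug/ml final) added 10 min; cleavage lowers signal.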
ELG1 DNA repair – qHTS screen for small molecules that inhibit ELG1-dependent DNA repair in human embryonic kidney (HEK293T) cells expressing luciferase-tagged ELG1 | HEK293T ELG1-luciferase reporter, luminescence, 16 h; DNA damage induced by 5-fluorouridine | Potency, µM (highest dose often 46.1 µM), inactives show at the highest dose activity change, negative = inhibition, most hits filed as inhibitors | 330,000 compounds, 2.3% hits | AID 504467, 2011; note: potency is the fitted concentration of half-maximal effect; nearly all actives have a fitted effect of over 55% in size
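In this reporter screen, reduction of luminescence relative to DMSO vehicle indicated activity. Compounds and 5-fluorouridine were added together to 2,000 cells per well, incubated for 16 hr at 37 °C, then developed with ONE-Glo.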
Giardia kill – Small Molecules that selectively kill Giardia lamblia: qHTS; 340,000 compounds, 0.15% hits; activity change, % at 7.66 µM, hits read low; Giardia lamblia trophozoite viability; in the data active = activity change below about -80%; inconclusive = between about -30% and that limit;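 note: parasites exposed to compound for two days anaerobically before the ATP read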
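Killing of trophozoites was scored by loss of ATP luminescence after a 48 hrs anaerobic exposure to compounds at 37 deg C, using 100 cells per well.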
* marks the source's active call; other numbers are inactive results; u = inconclusive; x = not tested or not shown; [ ] = remark or other dose. Rows were chosen to be rich in hits. Some 19% of all compounds tested hit in one or more screens of this group. Unless noted, calls come from the whole dose curve; as a rule, active = well fitted curve in the direction sought with a large enough effect; inconclusive = small, poorly fitted or top-dose-only effect, or another doubt; inactive = no such curve, though single readings can be large; an effect the other way counts as inactive or inconclusive. % is set by controls: 0 for no effect and ±100 for the full control effect.

SMILES	DT40 TDP1 no CPT	TDP1 cell CPT	IL-1B inflam inh	TDP1 inh	ELG1 DNA repair	Giardia kill
COc1ccc(CNC(=O)CCNS(=O)(=O)c2cc(Br)cnc2N)cc1	13µM*	20.6µM*	29.3	3.9%	u	4.8
COc1ccc(NC(=O)Nc2ccccc2C(N)=O)cc1	-27.4%	-20.6%	0.1	-1.8%	4.5%	8.0
Cc1ccc2[nH]c(=O)c(CN(CC3CCCO3)S(=O)(=O)c3cccc4nsnc34)cc2c1 (centres undefined)	u	u	-16.7	2.1%	u	8.5
COc1ccc(NC2CCCN(Cc3cccc4cnccc34)C2)cc1OC (centres undefined)	20.6µM*	u	13.2	x	-22.2%	22.0
OCC1(CCc2ccccc2)CCN(Cc2cc(Cl)ccc2O)CC1	-23.6%	4.0%	-84.8*	6.0%	9.4%	-5.3
O=C1c2cnc3nc(SCc4cccc(Cl)c4)nn3c2CC2c3ccccc3CCN12 (centres undefined)	20.6µM*	14.6µM*	19.6	0.0%	5.5%	26.4
COc1cccc(-c2ccc(C3=CC(=O)CC(C)(C)C3=O)cc2)c1OC	20.6µM*	u	-4.5	x	x	x
COc1ccccc1-c1csc(C(O)(c2ccccc2)C(F)(F)F)n1 (centres undefined)	18.4µM*	u	8.0	x	x	x
CSc1ncnc2c1ncn2CCCNCC1CCCO1 (centres undefined)	3.6%	7.0%	4.2	x	x	x
COC(=O)CC1c2ccccc2C(Cc2ccc(OC)cc2)C(C)N1C(=O)OC (centres undefined)	x	x	x	6.3%[21 µM]	x	x
CCn1c2ccccc2c2cc(/C=C(/C#N)C(N)=S)ccc21	16.4µM*	u	7.8	x	x	-19.3
O=C(c1ccc2ncsc2c1)N1CCN(c2cccc(C(F)(F)F)c2)CC1	1.46µM*	2.91µM*	17.5	-9.6%	-8.1%	-16.9
COCCNC(=O)C1CCCN(S(=O)(=O)c2ccc3c(c2)CC(C)N3C(=O)C2CC2)C1 (centres undefined)	u	-26.4%	-1.0	x	-10.7%	28.3
CCc1c(C)c2ccc(O)c(CN3CCN(c4ccc(OC)cc4)CC3)c2oc1=O	u	u	x	0.0%	x	x
CCC(C(=O)NCc1cccc(Br)c1)n1nc(C)c2c(C)n(-c3ccccc3)nc2c1=O (centres undefined)	u	23.1µM*	x	5.6%	x	x
CC(C)(C)S(=O)N1Cc2ccc(CO)cc2[C@@H]1CCO (some centres undefined)	-3.6%	u	2.8	x	x	-11.0
CCn1c2c(c(=O)n3ncc(C(=O)Nc4cc(Cl)ccc4C)c13)CN(Cc1ccc(OC)cc1)CC2	20.6µM*	u	x	1.8%	x	x
Cn1c(NC(=O)C[n+]2cc(-c3ccc(Cl)cc3)n3c2CCC3)cc(=O)n(C)c1=O	u	-25.5%	10.1	5.5%	2.1%	13.1
COc1ccc(Cn2cc(CN3CC(N4CCCCC4)CS3(=O)=O)nn2)cc1 (centres undefined)	-23.5%	-9.6%	14.0	x	x	x
Cc1cccc(C)c1NC(=O)CN1C(=O)C2CC=CCC2C1=O (centres undefined)	u	-12.0%	-3.3	1.0%	8.3%	13.1
COc1ccc(NC(=O)c2c(C)noc2-c2snnc2C)cc1	20.6µM*	u	-5.2	2.6%	u	-19.0
Oc1ccc(Cl)cc1CNCC1CCCCC1	u	14.6µM*	-63.8*	0.7%	u	28.6
Cc1cc(=O)oc2cc(OCc3ccc(S(=O)(=O)N4CCOCC4)cc3)ccc12	29.1µM*	u	-20.4	0.0%	-23.8%	21.3
O=C(CCc1ccccc1)NC(c1cccs1)c1cc(Cl)c2cccnc2c1O (centres undefined)	4.11µM*	3.66µM*	109.2	-5.1%	u	6.5
CCCCNC(=S)N(CCN(CC)CC)Cc1cc2cc3c(cc2[nH]c1=O)OCCO3	u	25.9µM*	u	x	u	9.3
SMILES	DT40 TDP1 no CPT	TDP1 cell CPT	IL-1B inflam inh	TDP1 inh	ELG1 DNA repair	Giardia kill
Cc1cc(SCC(=O)OC/C(O)=C(\C#N)c2nc3ccccc3[nH]2)c(C)cc1Br	u	u	-100.1*	5.5%	10.1%	6.9
O=C(NC1CCN(Cc2ccccc2)CC1)C1CCN(S(=O)(=O)c2ccccc2)CC1	u	-28.1%	9.4	x	-15.8%	7.9
COc1ccc(S(=O)(=O)N2CCC(c3nc4ccccc4[nH]3)CC2)cc1	10.3µM*	u	-16.3	3.1%	u	6.4
Cc1noc(/C=C/c2ccccc2F)c1S(=O)(=O)N1CCC(C(=O)NCC(C)c2ccccc2)CC1 (centres undefined)	-27.8%	-11.8%	x	-0.6%	x	x
O=C(O)c1cc(=O)[nH]c(=O)[nH]1	-2.0%	2.5%	x	9.3%	x	x
CN(C)c1ccc(CN(Cc2ccco2)C(=O)c2ccc(C(C)(C)C)cc2)cc1	20.6µM*	16.4µM*	x	9.8%	x	x
Cc1ccc2cc(CN(Cc3ccc(F)cc3)Cc3nnnn3C3CCCC3)c(=O)[nH]c2c1	u	29.1µM*	-61.2*	12.2%	u	1.8
COc1ccc(N2CC(NC(=O)NC(C)(C)C)CC2=O)cc1 (centres undefined)	-11.9%	4.5%	5.0	0.0%	2.4%	-1.5
Cc1sc(NC(=O)c2cc(-c3ccc(Cl)cc3)nc3ccccc23)c(C(N)=O)c1C	10.3µM*	8.2µM*	7.1	-2.0%	-4.5%	11.8
C=CCc1c(O)c(CC)cc2c(C)cc(=O)oc12	7.3%	24.2%	84.4	x	4.3%	-5.3
CCCN1Cc2cccc(C(=O)Nc3ccccc3F)c2C1=O	u	u	x	5.8%	x	x
Cc1ccc(CNC(=O)CCc2nnc3ccc(N4CCC5(CC4)OCCO5)nn23)cc1	-8.6%	-0.9%	11.8	1.8%	-16.6%	-19.9
Cc1ccccc1NC(=O)Cc1nc(COC(=O)c2nc(Cl)ccc2Cl)cs1	-13.5%	-4.4%	2.0	-0.6%	1.6%	-20.8
